Measurements from publication PMC7862700, “An all-to-all approach to the identification of sequence-specific readers for epigenetic DNA modifications on cytosine”.

Columns and labels:
Test in all cases: DAPPL (digital affinity profiling via proximity ligation, sequencing); 10 mM Tris-HCl pH 7.5, 50 mM NaCl, 1 mM DTT, 4% glycerol, room temperature, 30 min; GST-TFs on glutathione beads, 16-mer random dsDNA library, 0.1% formaldehyde crosslink after washing; high values mean tight binding
Conditions in all cases: protein: recombinant; tags: N-terminal GST; dsDNA, one strand shown
[1] = molecular target: ELF4 (Homo sapiens, UniProt Q99607 1-663)
Outline: (§1)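 Sequencing on an Illumina NextSeq500 followed washing, crosslinking with 0.1% formaldehyde, proximity ligation (BsaI/T4 ligase, 1 h, 37 °C) and PCR amplification of pools that had been incubated for 30 min at room temperature with 200 nmole of a random double-stranded 16-mer DNA library in Tris/NaCl/DTT/glycerol buffer. Each pool held DNA-barcoded human transcription factors, expressed in yeast as GST fusions and captured on glutathione beads, plus a tag-only sample. Binding signal is a hexamer's read frequency for a factor divided by its frequency in the tag-only sample.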

[2] = molecular target: T1, ETV2 (Homo sapiens, UniProt O00321 1-342)
T1 sequence: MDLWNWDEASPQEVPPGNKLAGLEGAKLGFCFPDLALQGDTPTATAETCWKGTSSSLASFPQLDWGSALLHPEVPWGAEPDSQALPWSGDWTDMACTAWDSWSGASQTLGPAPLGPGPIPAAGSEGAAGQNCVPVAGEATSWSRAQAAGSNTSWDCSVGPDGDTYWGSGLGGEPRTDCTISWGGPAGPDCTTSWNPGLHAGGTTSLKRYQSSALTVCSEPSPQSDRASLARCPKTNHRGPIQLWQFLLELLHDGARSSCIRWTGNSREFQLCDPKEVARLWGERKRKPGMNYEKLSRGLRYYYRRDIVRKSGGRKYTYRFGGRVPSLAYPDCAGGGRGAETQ
Outline: as §1

[3] = molecular target: T2, ELF3 (Homo sapiens, UniProt P78545 1-371)
T2 sequence: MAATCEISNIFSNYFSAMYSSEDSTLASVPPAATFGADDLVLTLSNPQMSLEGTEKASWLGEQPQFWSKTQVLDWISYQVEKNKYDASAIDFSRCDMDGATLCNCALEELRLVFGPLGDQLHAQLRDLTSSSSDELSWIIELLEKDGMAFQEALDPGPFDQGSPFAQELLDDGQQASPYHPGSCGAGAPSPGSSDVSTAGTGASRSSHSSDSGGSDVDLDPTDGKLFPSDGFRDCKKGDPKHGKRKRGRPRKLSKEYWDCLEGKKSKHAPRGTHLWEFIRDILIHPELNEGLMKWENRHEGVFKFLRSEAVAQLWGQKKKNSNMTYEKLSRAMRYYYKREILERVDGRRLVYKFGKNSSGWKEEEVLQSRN
Outline: as §1

[4] = molecular target: T3, ERF (Homo sapiens, UniProt P50548 1-548)
T3 sequence: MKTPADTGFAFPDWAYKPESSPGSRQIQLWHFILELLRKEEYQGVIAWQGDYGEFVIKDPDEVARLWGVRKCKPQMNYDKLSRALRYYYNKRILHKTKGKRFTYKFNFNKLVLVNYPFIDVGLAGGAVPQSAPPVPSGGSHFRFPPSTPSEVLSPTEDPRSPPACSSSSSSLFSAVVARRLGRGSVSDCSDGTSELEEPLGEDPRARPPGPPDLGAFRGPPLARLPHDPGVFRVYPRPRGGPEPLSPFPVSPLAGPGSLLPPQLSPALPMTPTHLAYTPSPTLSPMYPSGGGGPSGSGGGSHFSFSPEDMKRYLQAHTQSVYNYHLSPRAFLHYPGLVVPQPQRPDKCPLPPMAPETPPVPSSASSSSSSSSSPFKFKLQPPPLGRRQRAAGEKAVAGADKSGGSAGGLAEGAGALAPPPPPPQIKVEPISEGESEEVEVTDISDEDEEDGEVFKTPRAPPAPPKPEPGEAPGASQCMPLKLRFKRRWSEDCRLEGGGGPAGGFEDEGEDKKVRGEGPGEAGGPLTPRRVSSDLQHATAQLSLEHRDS
Outline: as §1

[5] = molecular target: T4, ETV3L (Homo sapiens, UniProt Q6ZN32 1-361)
T4 sequence: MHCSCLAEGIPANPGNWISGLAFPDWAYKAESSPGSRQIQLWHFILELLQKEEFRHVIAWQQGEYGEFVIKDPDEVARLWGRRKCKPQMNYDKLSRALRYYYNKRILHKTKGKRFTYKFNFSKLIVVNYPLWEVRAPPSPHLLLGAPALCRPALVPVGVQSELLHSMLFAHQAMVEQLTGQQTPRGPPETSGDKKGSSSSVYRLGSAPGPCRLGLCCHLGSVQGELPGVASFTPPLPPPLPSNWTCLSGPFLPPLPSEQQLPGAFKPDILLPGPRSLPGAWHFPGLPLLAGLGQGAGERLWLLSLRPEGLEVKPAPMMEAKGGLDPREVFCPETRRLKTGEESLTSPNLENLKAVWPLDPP
Outline: as §1

[6] = molecular target: T5, ETS2 (Homo sapiens, UniProt P15036 1-469)
T5 sequence: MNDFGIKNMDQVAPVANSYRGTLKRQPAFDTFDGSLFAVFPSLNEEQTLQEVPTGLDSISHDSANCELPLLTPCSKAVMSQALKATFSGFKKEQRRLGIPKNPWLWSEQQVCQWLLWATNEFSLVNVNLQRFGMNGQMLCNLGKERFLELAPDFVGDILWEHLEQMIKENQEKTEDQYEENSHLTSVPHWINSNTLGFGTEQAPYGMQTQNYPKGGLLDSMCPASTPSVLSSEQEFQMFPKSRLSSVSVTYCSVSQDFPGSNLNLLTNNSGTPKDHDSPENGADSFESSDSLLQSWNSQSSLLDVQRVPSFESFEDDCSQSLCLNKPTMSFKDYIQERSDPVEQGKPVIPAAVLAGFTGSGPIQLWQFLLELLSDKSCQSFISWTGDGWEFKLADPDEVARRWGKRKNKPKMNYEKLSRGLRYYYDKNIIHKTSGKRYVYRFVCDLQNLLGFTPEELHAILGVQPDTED
Outline: as §1

[7] = molecular target: T6, SPDEF (Homo sapiens, UniProt O95238 1-335)
T6 sequence: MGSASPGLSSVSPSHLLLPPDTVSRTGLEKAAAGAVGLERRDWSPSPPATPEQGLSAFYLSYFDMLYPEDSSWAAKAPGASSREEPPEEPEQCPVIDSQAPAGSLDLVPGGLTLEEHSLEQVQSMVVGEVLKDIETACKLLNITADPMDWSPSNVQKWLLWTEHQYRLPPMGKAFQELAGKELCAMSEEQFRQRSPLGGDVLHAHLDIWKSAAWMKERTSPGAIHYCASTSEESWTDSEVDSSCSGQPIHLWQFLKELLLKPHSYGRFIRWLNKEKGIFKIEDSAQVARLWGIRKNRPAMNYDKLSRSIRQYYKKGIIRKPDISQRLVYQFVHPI
Outline: as §1

[8] = molecular target: T7, ETV7 (Homo sapiens, UniProt Q9Y603 1-341)
T7 sequence: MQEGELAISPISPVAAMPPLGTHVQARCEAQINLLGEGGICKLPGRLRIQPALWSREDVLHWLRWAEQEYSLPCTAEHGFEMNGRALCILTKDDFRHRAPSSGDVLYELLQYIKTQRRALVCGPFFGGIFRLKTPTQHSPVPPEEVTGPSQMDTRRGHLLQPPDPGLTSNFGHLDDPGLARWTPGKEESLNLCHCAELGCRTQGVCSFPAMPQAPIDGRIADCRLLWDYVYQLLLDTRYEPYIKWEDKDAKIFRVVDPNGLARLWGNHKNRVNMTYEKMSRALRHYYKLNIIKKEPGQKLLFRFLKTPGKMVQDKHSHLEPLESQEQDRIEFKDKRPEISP
Outline: as §1

[9] = molecular target: T8, ELF5 (Homo sapiens, UniProt Q9UKW6-2 1-255)
T8 sequence: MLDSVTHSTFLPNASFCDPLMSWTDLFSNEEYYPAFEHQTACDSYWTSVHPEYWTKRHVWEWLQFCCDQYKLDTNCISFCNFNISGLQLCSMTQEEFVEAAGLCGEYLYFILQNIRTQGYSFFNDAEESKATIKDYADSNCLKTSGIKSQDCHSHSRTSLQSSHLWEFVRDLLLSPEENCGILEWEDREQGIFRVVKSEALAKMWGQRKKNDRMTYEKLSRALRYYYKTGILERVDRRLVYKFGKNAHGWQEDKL
Outline: as §1

[10] = molecular target: ETV6 (Homo sapiens, UniProt P41212 1-452)
Outline: as §1

Sequence of ETV6 (P41212 whole entry): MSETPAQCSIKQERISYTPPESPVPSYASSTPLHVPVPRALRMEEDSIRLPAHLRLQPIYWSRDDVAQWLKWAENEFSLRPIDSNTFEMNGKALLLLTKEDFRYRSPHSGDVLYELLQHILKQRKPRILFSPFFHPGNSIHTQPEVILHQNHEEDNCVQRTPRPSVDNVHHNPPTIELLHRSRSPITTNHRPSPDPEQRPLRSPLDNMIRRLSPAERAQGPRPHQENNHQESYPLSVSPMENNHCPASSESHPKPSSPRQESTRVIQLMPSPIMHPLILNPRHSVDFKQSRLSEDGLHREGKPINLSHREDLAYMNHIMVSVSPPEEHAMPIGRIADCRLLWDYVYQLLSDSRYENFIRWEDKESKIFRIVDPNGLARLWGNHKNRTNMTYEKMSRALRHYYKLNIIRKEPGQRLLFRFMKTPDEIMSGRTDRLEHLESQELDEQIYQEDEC
Sequence of ELF4 (Q99607 whole entry, the tested form may be a part): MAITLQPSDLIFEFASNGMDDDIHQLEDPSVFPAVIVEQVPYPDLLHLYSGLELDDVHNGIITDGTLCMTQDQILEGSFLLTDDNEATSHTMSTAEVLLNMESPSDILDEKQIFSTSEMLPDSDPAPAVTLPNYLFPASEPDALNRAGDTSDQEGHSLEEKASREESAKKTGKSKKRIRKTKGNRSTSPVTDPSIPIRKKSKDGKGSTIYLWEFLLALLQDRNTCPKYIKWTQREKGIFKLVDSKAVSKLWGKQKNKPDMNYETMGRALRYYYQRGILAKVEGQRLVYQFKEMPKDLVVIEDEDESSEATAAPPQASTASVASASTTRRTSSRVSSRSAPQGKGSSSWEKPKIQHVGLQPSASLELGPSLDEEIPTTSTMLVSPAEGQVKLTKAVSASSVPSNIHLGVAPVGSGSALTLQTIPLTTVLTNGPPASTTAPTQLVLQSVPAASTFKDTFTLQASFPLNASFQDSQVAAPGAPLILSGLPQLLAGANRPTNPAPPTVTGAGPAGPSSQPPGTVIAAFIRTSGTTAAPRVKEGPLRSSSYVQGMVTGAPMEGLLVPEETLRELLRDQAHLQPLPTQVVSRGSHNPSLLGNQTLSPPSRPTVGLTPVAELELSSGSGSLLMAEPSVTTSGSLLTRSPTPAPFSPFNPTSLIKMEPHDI

GAATGC
binding signal [1]: 1.05 fold enrichment (6-mer frequency, TF over GST control)
binding signal [2]: 1.04 fold enrichment (6-mer frequency, TF over GST control)
binding signal [3]: 1.06 fold enrichment (6-mer frequency, TF over GST control)
binding signal [4]: 1.04 fold enrichment (6-mer frequency, TF over GST control)
binding signal [5]: 1.01 fold enrichment (6-mer frequency, TF over GST control)
binding signal [6]: 1.05 fold enrichment (6-mer frequency, TF over GST control)
binding signal [7]: 1.04 fold enrichment (6-mer frequency, TF over GST control)
binding signal [8]: 1.03 fold enrichment (6-mer frequency, TF over GST control)
binding signal [9]: 1.07 fold enrichment (6-mer frequency, TF over GST control)
binding signal [10]: 1.01 fold enrichment (6-mer frequency, TF over GST control)
